High-throughput results (PubChem BioAssay)
G9a inh: qHTS Assay for Inhibitors of Histone Lysine Methyltransferase G9a. Histone-lysine N-methyltransferase EHMT2 (Homo sapiens), Q96KQ7. G9a H3K9 monomethylation, AlphaScreen, 2 h. Potency, µM (top dose mostly 102 µM), inactives show at the highest dose activity, negative = inhibition, actives largely listed as inhibitors. actives 8.8% (n = 350,000). AID 504332, 2011; also: % is scaled to controls: 0 for no effect and ±100 for the full control effect; nearly all actives have a fitted effect of over 75% in size
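Quantitative HTS format: methyltransferase activity on a biotin-tagged H3K9 peptide is measured by AlphaScreen, using a rabbit anti-monomethyl-H3K9 antibody with streptavidin donor and anti-IgG acceptor beads. Final levels are 20 nM enzyme, 500 nM peptide, 20 uM SAM; 2 h RT.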
Sfp PPTase inh: qHTS Assay for Inhibitors of Bacillus subtilis Sfp phosphopantetheinyl transferase (PPTase); Biochemical Sfp PPTase activity, qHTS; Potency, µM, for inactives: largest response in the series, negative = inhibition, usual class: inhibitors; actives 3.5% (n = 310,000);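 also: the enzyme is Sfp with the accession as filed and its product quenches rhodamine fluorescence; 0% = enzyme reaction without inhibitor and -100% = no enzyme wells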
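Fluorescence-quenching assay with 15 nM Sfp, 5 uM rhodamine-CoA and 12.5 uM BHQ-2-labelled ybbR peptide in pH 7.6 Hepes/MgCl2 buffer. Enzyme was pre-incubated with compound for 15 min at room temperature. Rate was taken from the 30-min fluorescence change (525/598 nm).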
BAZ2B block: qHTS Assay for Inhibitors of BAZ2B; Bromodomain adjacent to zinc finger domain protein 2B (Homo sapiens), Q9UIF8; AlphaScreen BAZ2B-H3K14Ac peptide displacement; Potency, µM (series often up to 114 µM), without a hit: at the highest dose activity change, negative = inhibition, hits mostly inhibitors; actives 4.4% (n = 360,000); AID 504333, 2011; also: % is scaled to controls: 0 for no effect and ±100 for the full control effect; nearly all actives have a fitted effect of over 60% in size
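Compounds, titrated to a top concentration of 110 uM, were incubated 30 min at room temperature with preformed BAZ2B/acetyl-K14 H3 peptide complex (50 nM each). Proximity signal was measured by AlphaScreen after 20 min with beads.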
HP1b chromo inh: HTS for Inhibitors of HP1-beta Chromodomain Interactions with Methylated Histone Tails; Chromobox protein homolog 1 (Homo sapiens), P83916; AlphaScreen HP1-beta / biotin-H3K9me3 peptide binding; Potency, µM (highest dose often 114 µM), for inactives: at the highest dose activity change, negative = inhibition, actives largely listed as inhibitors; actives 0.56% (n = 390,000); AID 540317, 2011; also: nearly all actives have a fitted effect of over 70% in size
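HP1-beta protein (50 nM final) preincubated 30 min at room temperature with biotinylated H3(1-18)K9me3 peptide (50 nM) in PBS pH 7.4, 0.01% Tween-20, then compound added for 30 min. AlphaScreen streptavidin donor/nickel chelate acceptor beads (10 ug/mL final), 30 min dark, luminescence read.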
JMJD2A Tudor inh: qHTS Assay for Inhibitors of JMJD2A-Tudor Domain; Potency, µM (titrated, usually from 114 µM), without a hit: top-dose activity change, negative = inhibition, actives largely listed as inhibitors; actives 4.4% (n = 390,000); AlphaScreen JMJD2A-Tudor / H3K4me3 peptide binding; also: % is scaled to controls: 0 for no effect and ±100 for the full control effect; nearly all actives have a fitted effect of over 50% in size
L3MBTL1 block: qHTS Assay for the Inhibitors of L3MBTL1; actives 0.66% (n = 230,000); Lethal(3)malignant brain tumor-like protein 1 (Homo sapiens), Q9Y468; Potency, µM (series often up to 57.1 µM), for inactives: at the top dose activity, negative = inhibition, actives largely listed as inhibitors; AlphaScreen L3MBTL1–H3K9me1 peptide binding; also: % is scaled to controls: 0 for no effect and ±100 for the full control effect; nearly all actives have a fitted effect of over 60% in size
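AlphaScreen proximity signal between nickel-chelate acceptor and streptavidin donor beads (final 10 ug/mL) reports binding of 50 nM L3MBTL1 to 75 nM biotin-H3 K9me1 peptide; complex incubated with compounds 30 min at room temperature; cefsulodin titration as control.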
Starred values were filed as active, the others as inactive; ? = inconclusive; / = not tested or not shown; ! = repeats disagree; [ ] = dose if it differs, or a comment. Only some compounds are listed: those with a hit (about 12% of all), similar ones and a draw of the others. Calls follow the shape of the dose curve; as a rule, active = well fitted curve in the direction sought with a large enough effect; inconclusive = small, poorly fitted or top-dose-only effect, or another doubt; inactive = no such curve, though single readings can be large; an effect the other way counts as inactive or inconclusive. Potency is read from the fitted curve at half-maximal effect.

SMILES	G9a inh	Sfp PPTase inh	BAZ2B block	HP1b chromo inh	JMJD2A Tudor inh	L3MBTL1 block
COc1ccc(Cl)cc1NC(=S)NCCc1ccc(S(N)(=O)=O)cc1	?	10%	-3%	34%	-18%	-2%
CCCOc1ccc(OCCNC2CCCC2)cc1	10µM*	-13%	?	?	89µM*	-1%
NC(=O)[C@@H]1CCCNc2c(I)cc([N+](=O)[O-])cc2C(=O)N[C@@H](CCCN=C(N)N)C(=O)N[C@@H](CCCN=C(N)N)C(=O)N1	14µM*	-5%	-35%	/	/	1%
NC(=S)Nc1cccc2cccnc12	22%[2.33 µM]	?	?	10%	-31%	4%
Cc1ccc(N=c2sc(C)c(C)n2C)cc1	45µM*	-9%	?	-7%	?	?
CCC(=O)c1ccc(NC(C)=O)cc1O	6%	15%	-1%	37%	1%	5%
COc1ccc(/C=N/Nc2cc(C)nc3ccc(Br)cc23)cc1	-6%[2.33 µM]	56µM*	?	?	?	/
O=C(O)CC1CCC(=C(Cl)Cl)C1 (centres undefined)	45µM*	1%	?	12%	-21%	-15%
O=C(c1c(F)cccc1F)N(Cc1ccccn1)C1CC1	?	6%	79µM*	17%	-3%[11.4 µM]	/
CC1(C)CC(=O)C(N=Nc2cc(C(F)(F)F)ccc2Cl)=C(O)C1	?	4%	?	4%	-35%	-10%
COc1cc(OC)cc(C(=O)Nc2nc(CC(=O)NC(C)c3ccccc3)cs2)c1 (centres undefined)	?	/	50µM*	0%	-32%	-10%
COc1ccc(S(=O)(=O)Nc2cc3c(cc2NCc2ccccc2)n(C)c(=O)n3C)cc1	16µM*	/	45µM*	2%	50µM*	/
Cc1cc(/C=C2/C(=N)N3C(c4ccccc4)=CSC3=NC2=O)c(C)n1-c1ccccc1	50µM*	-20%	4%	35%	-13%	-25%
CC(=O)Nc1ccc(S(=O)(=O)Nc2cccc(-c3cn4c(n3)SCC4)c2)cc1	?	1%	/	23%	-30%	/
S=C(c1ccc2c(c1)OCO2)N1CCN(c2cccc(Cl)c2)CC1	/	/	/	?	-30%	/
CN(C)/C=C1\N=C(c2ccccc2)OC1=O	1%	21%	-13%	24%	-16%	17%
CCOc1ccc(N/C=C/C(=O)c2ccccc2)c([N+](=O)[O-])c1	8.9µM*	-2%	?	?	?	-26%
Cc1cccc(-n2c(O)c(C=Nc3ccccc3-c3n[nH]c(=S)[nH]c3=O)c3ccccc3c2=O)n1	40µM*	-3%	-34%	9%	?	-9%
COc1cccc(N2C(=O)c3cccnc3C2O)c1 (centres undefined)	-13%	19%	-24%	11%	-10%	/
CSc1ccc(CN2CCN(C(=O)CC(C)C)CC2)cc1	-2%[0.501 µM]	-22%	79µM*	?	20µM*	6%[2.29 µM]
CN1CCN(c2ncnc3ccc(-c4ccccc4Cl)cc23)CC1	18%[0.501 µM]	8%	/	/	/	/
COc1cccc(/C=N/n2c(C3CCCCC3)n[nH]c2=S)c1	2.5µM*	-20%	-34%	-8%	32µM*	/
CC1CCC2(C(=O)O)CCC3(C)C(=CCC4C3(C)CCC3[C@@]4(C)CC(O)C(O)[C@@]3(C)CO)C2C1C (some centres undefined)	/	6%	/	/	/	/
O=C(Nc1ccccc1)Nc1cccc(C(F)(F)F)c1	45%	8%	-1%	37%	-15%[11.4 µM]	7%
